According to PubChem BioAssay AID2732 (Emory University Molecular Libraries Screening Center, 2010):
In all, about 220,000 compounds went through this assay and about 8,200 (3.7%) were called active. This is one part of a sample in which actives are shown more often than they occur. Unmarked numbers belong to inactive results.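 Rule for the calls: active = compounds that reduced the stress-induced luciferase reporter signal by more than about 70% of percent inhibition (limit read from the data); inactive = the rest.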

Test: inhibitors of CHOP promoter induction, primary screen, cell-based, unfolded protein response, luciferase reporter (AID 2732);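 note: 0% = tunicamycin plus vehicle and 100% = wells without tunicamycin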
Conditions: CHO-K1 CHOP-promoter luciferase, tunicamycin-induced, 15-18 h; at 10 µM; stronger effect = higher value

| SMILES | inhibition |
| --- | --- |
| CC(=O)c1nnn(-c2ccc(Cl)cc2C#N)c1C | 13.8% |
| COc1ccc(Cl)cc1CSc1ncn[nH]1 | -7.32% |
| Cc1ccccc1-c1nnn(CC(=O)c2ccc(S(=O)(=O)N3CCCC3)cc2)n1 | 76% (active) |
| CC(=O)Nc1ccc(C(=O)CSc2nc3ccc(C)cc3[nH]2)cc1 | 37.2% |
| COc1ccc(CC(=O)Nc2ccc(-c3nnc(-c4ccc(C)cc4)o3)cc2)cc1 | 83.6% (active) |
| N#C/C(=C\N1CCOCC1)S(=O)(=O)c1ccc(Cl)cc1 | 21.5% |
| Cn1ccc(NC(=O)Nc2ccc(Cl)cc2)n1 | -23.2% |
| CCOC(=O)c1cc2cc(-c3c(C(=O)OCC)oc4cc(O)cc(O)c4c3=O)ccc2o1 | 105% (active) |
| CCCc1nc2c(c(=O)c3ccccc3n2C)c(=O)n1C1CCCCCC1 | 95.5% (active) |
| COc1ccc(NC(=O)CCN2C(=O)/C(=C/c3ccc4c(c3)OCO4)SC2=S)cc1 | -8.39% |
| Cc1ccc(-c2csc(NNC(=O)c3ccccc3)n2)cc1 | 21.4% |
| CCN(CC)C(=O)c1sc(NC(=O)c2ccco2)c(C#N)c1C | -5.34% |
| O=C(Nc1ccccc1)OCc1cn(-c2ccc(Cl)cc2)nn1 | -8.26% |
| Cc1ccc(NNC(=O)c2cccs2)cc1Cl | -7.82% |
| C/C=C(/C)C(=O)Nc1cccc(C2=NOC3(C2)C[C@@H](C(N)=O)N(C(=O)C2(C)CC2)C3)c1 (stereo partly specified) | -8.38% |
| O=C(COc1ccc([N+](=O)[O-])cc1Cl)Nn1cnnc1 | -0.23% |
| O=C(O)c1cccnc1Sc1ncnc2sc3c(c12)CCC3 | -7.08% |
| O=C(Nc1ccc(C(=O)O)cc1)/C(=C/c1ccc([N+](=O)[O-])cc1)NC(=O)c1ccccc1 | -5.43% |
| O=c1c2ccccc2c(-c2ccccc2)nn1Cc1ccccc1 | 43.8% |
| O=C(NNc1cc(Cl)cc(Cl)c1)c1c(F)cccc1Cl | 30.1% |
| O=C(CCl)N(Cc1cccc([N+](=O)[O-])c1)c1cccc(Cl)c1 | 105% (active) |
| N/C(=N\S(=O)(=O)c1cc(C(F)(F)F)cc(C(F)(F)F)c1)c1cccs1 | 34.7% |
| COC(=O)c1ccccc1N=Nc1c(C)[nH][nH]c1=O | 14.2% |
| CCc1ccc[n+](-c2nc([O-])sc2C=O)c1 | 9.23% |

| SMILES | inhibition |
| --- | --- |
| O=C1COc2ccc(C(=O)COC(=O)c3cccnc3Cl)cc2N1 | -9.06% |
| Cn1c(=O)c2c(nc(OCc3cccnc3)n2Cc2ccccc2)n(C)c1=O | 7.91% |
| CN(c1ccccc1)S(=O)(=O)c1ccc(Cl)c(C(=O)OCC(N)=O)c1 | 7.63% |
| COc1ccccc1N1CCN(C(=O)c2ccc(S(=O)(=O)N3CCCCC3)cc2)CC1 | 10.2% |
| CCOC(=O)N1CCN(Cc2nc(N)nc(Nc3ccc(C)cc3)n2)CC1 | 30.1% |
| Cc1ccc(-c2nc(CS(=O)CC(=O)N3CCN(c4ncccn4)CC3)c(C)o2)cc1 (stereo unspecified) | 44.5% |
| CCOC(=O)CN(C(=O)COc1nc(C)cc(C)c1C#N)c1ccc(Cl)cc1 | 23.1% |
| O=C(Nc1cccn(Cc2ccccc2Cl)c1=O)NC1CCCCC1 | 26.3% |
| O=S(=O)(Nc1n[nH]c(C(F)(F)F)n1)c1ccccc1 | 11.6% |
| Clc1ccc(C[n+]2cc(-c3ccc(Cl)cc3)n3c2CCC3)cc1 | -2.43% |
| Cc1ccc(C(=O)N(CN2CCCC2=O)c2ccc(F)cc2)cc1 | -13.1% |
| Cc1ccc(NC(=O)C(C)c2cccc(C(=O)c3ccccc3)c2)cc1 (stereo unspecified) | 19.2% |
| Cc1ccc(-c2csc(NC(=O)Cn3[nH]c(=O)c4ccccc4c3=O)n2)cc1 | 80% (active) |
| Cc1cc(C)n(C(=O)c2ccc(S(=O)(=O)N3CCCC3)cc2)n1 | 13% |
| COC(=O)c1cc(S(=O)(=O)N2CCC(C(N)=O)CC2)oc1C | 4.8% |
| CCOc1ccc(/C=N/NC(=O)CSc2ccccn2)cc1O | 3.02% |
| CCC1(CC)Cc2ccccc2-c2nc3ccccc3c(=O)n21 | 16.7% |
| Clc1ccc(Nc2nc(-c3cccs3)cs2)nc1 | 99.5% (active) |
| Cc1nc(=O)c(-c2ccccc2)c(C)n1-c1ccc(Br)cc1 | 3.14% |
| O=C(CN1CCN(S(=O)(=O)c2ccc(F)cc2)CC1)Nc1ccccc1F | 14.5% |
| COc1ccccc1Nc1nc(N)nc(CSC(=S)N2CCOCC2)n1 | 9% |
| CCOc1cc(/C=C(\C#N)c2nc(-c3cccs3)c(NC(C)=O)s2)ccc1O | -1.5% |
| Cc1cc(C)cc(N(CC(=O)N2CC=C(c3ccccc3)CC2)S(=O)(=O)c2c(C)noc2C)c1 | 70% (active) |
| Cc1ccc(S(=O)(=O)NCCSc2ccccc2)cc1[N+](=O)[O-] | 33.3% |

| SMILES | inhibition |
| --- | --- |
| CC(C)(C)Oc1ncc(Br)c(OC(C)(C)C)n1 | 23.2% |
| COC(=O)c1cc(C(=O)CSc2nc(C)cc(C)n2)ccc1O | 5.39% |
| CCOC(=O)c1ccc(N2C(=O)CC(N3CCC(C(=O)OCC)CC3)C2=O)cc1 (stereo unspecified) | 1.79% |
| O=C(Nc1nnc(CCN2CCCCC2)s1)c1cccc(Cl)c1 | 6.02% |
| COc1ccc(-c2noc(-c3ccc(C)cc3)n2)cc1 | 20.8% |
| O=C(Nc1ccccc1)O/N=C1/CCCc2occc21 | -8.45% |
| O=C(Nc1ccc(F)cc1)c1cc2c(s1)CCCC2 | 10.4% |
| CCc1ccc(NC(=O)N[C@H](C(=O)O)C(C)CC)cc1 (stereo partly specified) | -4.67% |
| O=C(O)C(c1ccccc1)C1(O)CCCCC1 (stereo unspecified) | 3.7% |
| O=C(COC(=O)c1ccc(F)cc1)Nc1nc2ccc([N+](=O)[O-])cc2s1 | 7.2% |
| O=C1[C@@H]2C(Cc3ccc(O)cc3)NC3(C(=O)Nc4ccc(F)cc43)[C@@H]2C(=O)N1c1ccc(F)cc1 (stereo partly specified) | 27.9% |
| O=C(CCCCCN1C(=O)c2cccc3cccc(c23)C1=O)NCc1ccco1 | 7.37% |
| CS(=O)(=O)c1sc(C(=O)NC(=S)Nc2ccc(OC(F)(F)F)cc2)c2c1C=CCC2 | -21.9% |
| COc1ccc(C2/C=C\CN(S(=O)(=O)c3cccs3)CC(=O)N2Cc2ccc(F)cc2)cc1 (stereo unspecified) | 4.62% |
| CC(=O)NC(C)c1nc2ccccc2n1Cc1ccccc1F (stereo unspecified) | -2.56% |
| O=C(Nc1ccccc1C(F)(F)F)c1cc(-c2ccc(O)cc2)on1 | 105% (active) |
| C=CC1C(OC2OC(CO)C(O)C(O)C2O)OC=C(C(=O)OC)C1CC1CC(=O)CC(CC(=O)CCc2ccc(O)cc2)O1 (stereo unspecified) | 7.57% |
| CCCCCCCC(=O)NC(Nc1ccccc1OC)C(Cl)(Cl)Cl (stereo unspecified) | 87.9% (active) |
| CCOc1ccc(-c2nc(N)ncc2-c2ccccc2OC)c(O)c1 | 16.1% |
| CCCc1ccc(OCc2ccc(C(=O)N/N=C/c3cccc([N+](=O)[O-])c3)o2)c(OC)c1 | 85.8% (active) |
| O=C1NNC(c2ccccc2)=N/C1=C\c1ccc(Cl)cc1 | 24.3% |
| CC(C)=C1SC(N2CCN(c3ccc(C)c(Cl)c3)CC2)=NC1=O | 23.3% |
| Cc1ccccc1NC(=O)Nc1ccccc1N1CCCCC1 | 28.6% |
| CC(C)n1c(=S)[nH]c2cc(C(F)(F)F)ccc21 | 22.9% |

| SMILES | inhibition |
| --- | --- |
| O=C(COc1cc(Cl)c(Cl)cc1Cl)NCCc1ccccn1 | -12.8% |
| CCOc1[nH]n(-c2ccc(Cl)cc2)c(=O)c1C=Nc1ccc(O)cc1 | 73.4% (active) |
| O=C(Nc1ccc2oc(-c3ccc4ccccc4c3)nc2c1)c1cccs1 | -26.2% |
| CCc1ccc(S(=O)(=O)Nc2ccc(C)c(NS(C)(=O)=O)c2)cc1 | 16.4% |
| Nc1nc(SCc2ccccc2Cl)n[nH]1 | 6.63% |
| CCOC(=O)c1cc(NC(=O)c2ccc(Cl)cc2)c(=O)oc1-c1ccccc1 | 77.2% (active) |
| CCOC(=O)c1c(NC(=S)NC)sc2c1CCCC2 | 14.4% |
| CC(=O)Nc1ccc(NC(=O)c2sc3nc4c(c(-c5ccc(C)cc5)c3c2N)CCC4)cc1 | 78.3% (active) |
| C=CCSc1nnc(NC(=O)c2ccc(NC(C)=O)cc2)s1 | 6.97% |
| O=[N+]([O-])c1ccc(N2CCSCC2)cc1O | 13.8% |
| COC(=O)c1cccc(NS(C)(=O)=O)c1 | 27.4% |
| CCCc1ccc(C(=O)[C@@H]2[C@@H](C(C)=O)N3c4ccc(F)cc4C=C[C@@H]3[C@@]23C(=O)Nc2ccccc23)cc1 | 72.2% (active) |
| CC(C)(C)c1ccc(NC(=O)COC(=O)CCc2nc3ccccc3c(=O)[nH]2)cc1 | 20% |
| O=C(c1cc(-c2ccc(O)cc2)on1)N1CCCc2ccccc21 | 40.4% |
| Cc1ccc2nc(NC(=O)C3CCN(S(=O)(=O)c4ccc5c(c4)oc(=O)n5C)CC3)sc2c1 | 80.1% (active) |
| O=C(Nc1ccccc1N1CCN(c2ccccc2)CC1)c1cccc(F)c1 | 44.2% |
| COc1ccccc1NC(=O)CSc1nc2sc(C)c(C)c2c(=O)n1Cc1ccco1 | -22.1% |
| Cc1ccc(-c2nn(-c3ccccc3)cc2C(=O)Nc2cccc(S(=O)(=O)N3CCOCC3)c2)cc1 | 40% |
| Cc1cc(C(=O)CCl)c(C)n1CC1COc2ccccc2O1 (stereo unspecified) | 106% (active) |
| O=C(Cc1ccccc1)NNC1CC(=O)N(c2ccc(Br)cc2)C1=O (stereo unspecified) | 17% |
| Cn1nnnc1SCc1cc(=O)[nH]c2ccccc12 | 6.42% |
| CCOC(=O)C1=C(C)NC(=S)NC1c1cccs1 (stereo unspecified) | 0.7% |
| O=C(/C=C/c1ccc(Cl)cc1)Nc1ccc(S(=O)(=O)Nc2ncccn2)cc1 | 15.1% |
| CC[C@@H](C)[C@@H](C(=O)N1CCN(C(=O)OC(C)(C)C)CC1)n1cc(CCC(=O)O)nn1 | -7.63% |
